Screening data (PubChem)
Sampled rows, rich in hits. Any-hit rate of the full collection: about 4.1%.
CHT inh: inhibits the human high affinity choline transporter | Q9GZV3 | CHT-expressing cells, membrane potential dye, choline response; stronger effect = lower value | hit rate 0.86% among 310,000 | B-score at 10 µM;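 active = B-score over 3 SD under the library average, and starting fluorescence ratio not unusually high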;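 also: choline stimulus applied at its EC90 after an EC20 pre-addition; B-score computed on integrated fluorescence ratio after choline addition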
MEKK2mut PB1 HTS: signal of MEK5 binding to mutant human MEKK2 PB1 domain | bead flow cytometry, Alexa488-MEK5 binding to MEKK2 mutant | percent response, % at 10 µM | hit rate 0.35% among 290,000 | AID 1530; in the data active = percent response above about 24%, passing the limit was not always enough
Mot1-301 SUMO: SUMOylation pathway inhibition by Mot1-301 growth rescue; S. cerevisiae Mot1-301 growth rescue, ATP luminescence, 38.5C; percent above DMSO median, 100 means doubled; growth rescue, % at 18.8 µM; hit rate 1% among 320,000;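 active = every valid replicate shows activation above 250% relative to neutral control wells; inactive = the rest, any valid replicate at or below 250%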
CHT allo act: allosteric activators of human choline transporter CHT; Q9GZV3; hit rate 0.49% among 310,000; B-score at 10 µM; CHT-expressing cells, membrane potential dye, choline EC20; stronger effect = higher value; LV-AA mutant CHT in HEK293 cells; AID 488977;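 active = initial fluorescence not abnormally high and integrated response B-score, plate-corrected, over 3 SD above library mean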
MEKK3 PB1 HTS: modulators (inhibitors or enhancers) of MEK5 binding to human MEKK3 PB1 domain; hit rate 1.4% among 290,000; Q99759; bead-based flow cytometry, Alexa488-MEK5 binding to MEKK3; actives lie on both sides; 0 = blocked by unlabeled MEK5, 100 = vehicle; binding response (% of control), % at 10 µM;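 active = binding response more than 3 SD above or below the average of its plate-row segment, actives on both sides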;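 also: Alexa488 bead fluorescence after subtracting the streptavidin-only scavenger bead signal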
Target sequence (Q99759 whole entry, looked up, the tested form may be a part): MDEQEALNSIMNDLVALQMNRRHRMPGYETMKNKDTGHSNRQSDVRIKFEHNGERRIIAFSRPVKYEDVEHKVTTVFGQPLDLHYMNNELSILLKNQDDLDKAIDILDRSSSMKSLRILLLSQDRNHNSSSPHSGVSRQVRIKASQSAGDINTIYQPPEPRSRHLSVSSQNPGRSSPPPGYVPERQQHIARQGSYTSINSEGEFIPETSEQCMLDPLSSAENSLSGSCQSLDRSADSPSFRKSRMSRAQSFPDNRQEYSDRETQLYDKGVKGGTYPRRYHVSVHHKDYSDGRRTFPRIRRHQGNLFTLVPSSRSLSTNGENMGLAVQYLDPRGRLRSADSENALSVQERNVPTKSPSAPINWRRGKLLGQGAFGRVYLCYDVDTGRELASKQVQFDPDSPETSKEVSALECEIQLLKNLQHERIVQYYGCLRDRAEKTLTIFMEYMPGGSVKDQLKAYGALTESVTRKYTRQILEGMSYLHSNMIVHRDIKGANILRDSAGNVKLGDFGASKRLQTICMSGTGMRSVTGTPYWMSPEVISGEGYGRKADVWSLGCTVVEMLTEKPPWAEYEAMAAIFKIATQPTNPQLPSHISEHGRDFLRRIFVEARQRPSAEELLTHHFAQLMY
MEKK2 WT-MEK5: raises or lowers MEK5 binding to wildtype human MEKK2 PB1 domain. AID 1531. binding response (% of control), % at 10 µM. Q9Y2U5. hit rate 1.1% among 290,000. bead flow cytometry, Alexa488-MEK5 binding to MEKK2 WT; actives lie on both sides; in the data active = binding response below about 67% or above about 130%
CHT inh conf: confirmation of human choline transporter CHT inhibitors; AID 493221; CHT-expressing cells, choline membrane potential dye; LV-to-AA substituted CHT, HEK293 cells; shares compounds with CHT inh; CHT activity remaining % of control (stronger effect = lower value), % at 10 µM; hit rate 70% among 2,400;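 active = choline transporter activity left, mean of duplicates at 10 µM, below buffer-only control mean minus 3 SD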;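 also: depolarization triggered by choline at its EC90 following an EC20 pre-addition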
HEK293 MPD ctr: activity in parental HEK293 cells lacking CHT; shares compounds with CHT inh; membrane potential dye, choline response; active = decrease or increase beyond buffer ±3SD; membrane potential ratio readout (active if shifted either direction beyond buffer ±3SD; no single direction) at 10 µM; hit rate 4% among 2,400; AID 493222;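 also: parental cells lack the transporter so any hit is non-specific; ratio is peak minus trough fluorescence over baseline after EC90 choline challenge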
Large screens that a line does not name were inactive (follow-up assays come after a bar, where shown).

CCCCNS(=O)(=O)c1ccc(NC(=O)Cc2ccccc2[N+](=O)[O-])cc1	CHT inh -6 | CHT inh conf 43% | HEK293 MPD ctr inactive
CC(C)NC(=O)c1c2c(nc3ccccc13)CCCC2	none
Cc1ccc(-n2cc(CN3CCN(Cc4nccn4C)CC3)c(-c3ccc(F)cc3)n2)cc1	CHT inh -6.4 | CHT inh conf 29% | HEK293 MPD ctr inactive
CCC1(C)Cc2c(sc3nnn(CC(=O)Nc4ccccc4)c(=O)c23)CO1 (configuration not stated)	none | CHT inh conf 58% | HEK293 MPD ctr inactive
Cc1ccc(C)c(S(=O)(=O)N2CCCCC2CCNC(=O)C(=O)NCc2ccccc2)c1 (configuration not stated)	none (no result: MEKK2mut PB1 HTS, MEKK3 PB1 HTS, MEKK2 WT-MEK5)
O=C(Nc1ccc(F)cc1)Nc1ccccc1NS(=O)(=O)c1cccs1	CHT inh -5.3 | CHT inh conf inactive | HEK293 MPD ctr inactive
CCOC(=O)c1cc(C(=O)NC(C)c2ccccc2)c(C)[nH]c1=O (configuration not stated)	CHT inh -7.4 | CHT inh conf 14% | HEK293 MPD ctr inactive
COc1ccc(-c2nc3ccncc3[nH]2)cc1OC	none
C=CCNC(=O)c1ccc(NC(=O)C2=CSCCO2)cc1	none
COc1cccc(C2CC(=O)Nc3cc(OC)c(OC)cc32)c1 (configuration not stated)	none
O=[N+]([O-])c1ccc(N2CCCCC2)nc1	CHT inh -5.8 (no result: MEKK2mut PB1 HTS, MEKK3 PB1 HTS, MEKK2 WT-MEK5) | CHT inh conf 60% | HEK293 MPD ctr inactive
Cc1ccc(S(=O)(=O)/N=C2\C=C(Nc3cccc(C(=O)O)c3)C(=O)c3ccccc32)cc1	CHT inh -5.9 | CHT inh conf 41% | HEK293 MPD ctr 2.5
Cc1ccccc1-n1nnnc1Sc1nnnn1-c1ccccc1	CHT inh -5 | CHT inh conf 64% | HEK293 MPD ctr inactive
COc1ccc(OC)c(Nc2nc(N)c([N+](=O)[O-])c(NCc3ccccc3)n2)c1	CHT inh -5 | CHT inh conf inactive | HEK293 MPD ctr inactive
Cc1n[nH]c(C)c1Sc1ccccc1N=Cc1cc(Cl)cc([N+](=O)[O-])c1O	CHT inh -7.9 | CHT inh conf 36% | HEK293 MPD ctr inactive
OCC[C@H]1C[C@@H](O)[C@H](O)[C@]2(OCCc3ccccc32)O1	none (no result: MEKK2mut PB1 HTS, MEKK3 PB1 HTS, MEKK2 WT-MEK5)
CN(C)c1ccc(-c2nnn(CC(=O)N3c4ccccc4CCc4ccccc43)n2)cc1	CHT inh -7.2 | CHT inh conf inactive | HEK293 MPD ctr inactive
CCc1nc2ccccc2n1CC(=O)NC1CCS(=O)(=O)C1 (configuration not stated)	none (no result: CHT inh, MEKK2mut PB1 HTS, CHT allo act, MEKK3 PB1 HTS, MEKK2 WT-MEK5)
O=C1CCC(C(=O)N2CCCC(Nc3ccc(F)cc3)C2)=NN1 (configuration not stated)	none
CCCn1c(=S)[nH]c2cc(C(=O)N(CCO)Cc3ccccc3)ccc2c1=O	none
COc1ccc(C2=NN(C(=O)CN3CCCCC3)C(c3ccc(C)cc3)C2)cc1 (configuration not stated)	none (no result: Mot1-301 SUMO)
O=C(Nc1cccc(C(F)(F)F)c1)C1CCN(S(=O)(=O)c2cccnc2)CC1	CHT inh -5.4 | CHT inh conf 55% | HEK293 MPD ctr inactive
CC(C)CC(=O)Nc1ccccc1N1CCN(C(=O)c2ccccc2)CC1	CHT inh -5.1 (no result: MEKK2mut PB1 HTS, MEKK3 PB1 HTS, MEKK2 WT-MEK5) | CHT inh conf inactive | HEK293 MPD ctr inactive
O=C(NCc1cccnc1)C1CCN(S(=O)(=O)c2cccc(C(F)(F)F)c2)CC1	none (no result: CHT inh, MEKK2mut PB1 HTS, CHT allo act, MEKK3 PB1 HTS, MEKK2 WT-MEK5)
C=CCSc1nc(O)c(CC)c(=O)n1C(C)CC (configuration not stated)	none
Cc1ccc(-n2[nH]c(C)c(/C=N/Nc3ccc([N+](=O)[O-])cc3[N+](=O)[O-])c2=O)cc1C	CHT inh -8.4 | CHT inh conf 36% | HEK293 MPD ctr inactive
CCNc1ccc(C2(O)C(=O)c3ccccc3C2=O)cc1	none
O=C(Oc1cccc(Nc2ncnc3ccccc23)c1)c1ccccc1Cl	none
COc1cc(CN(C)Cc2cc(=O)n3ccsc3n2)ccc1OC(F)F	CHT inh -5.6 | CHT inh conf 59% | HEK293 MPD ctr inactive
COc1ccc(NC(=O)CSc2nc3ccccc3nc2N2CCCC2)cc1	none
COc1ccc(CCNC(=O)COc2nncc3ccccc23)cc1	none
Cc1[nH]n2c(=O)cc(C(C)C)nc2c1-c1ccccc1	CHT inh -5.2 (no result: MEKK2mut PB1 HTS, MEKK3 PB1 HTS, MEKK2 WT-MEK5) | CHT inh conf inactive | HEK293 MPD ctr inactive
CCOC(=O)c1c(C)n(C)c2ccc(O)c(CN3CCC(C)CC3)c12	CHT inh -14 | CHT inh conf 20% | HEK293 MPD ctr 4.2
CC(C)(C)C(=O)NC(=S)Nc1cc(C(F)(F)F)ccc1N1CCOCC1	CHT inh -5 | CHT inh conf inactive | HEK293 MPD ctr inactive
COc1ccc(N=Cc2cc(Cc3ccccc3Cl)cc([N+](=O)[O-])c2O)cc1OC	CHT inh -6 | CHT inh conf inactive | HEK293 MPD ctr inactive
Cc1cc(C)nc(/N=C(\N)Nc2ccc(S(=O)(=O)O)cc2)n1	none (no result: CHT inh, Mot1-301 SUMO, CHT allo act)
Cc1ccc(S(=O)(=O)N2[C@@H](c3ccc(F)cc3)C(C(=O)O)=CC[C@H]2c2ccc3c(c2)OCO3)cc1	none (no result: MEKK2mut PB1 HTS, MEKK3 PB1 HTS, MEKK2 WT-MEK5)
CCc1ccc(Nc2n[n+](-c3ccccc3)c(-c3cccc(C)c3)s2)cc1	CHT inh -15 (no result: MEKK2mut PB1 HTS, MEKK3 PB1 HTS, MEKK2 WT-MEK5) | CHT inh conf 49% | HEK293 MPD ctr 2.6
Cc1ccc(OCCCN2CCOCC2)c([N+](=O)[O-])c1	CHT inh -6.1 | CHT inh conf inactive | HEK293 MPD ctr inactive
N=c1n(CCN2CCOCC2)c2ccccc2n1CC(=O)c1ccc(Cl)c(Cl)c1	none
Cc1cc(N2CCCC2=O)cc(C)c1S(=O)(=O)NCCOc1ccccc1	CHT inh -5.9 | CHT inh conf 67% | HEK293 MPD ctr -8.4
COc1ccc(NC(C)(C)c2nnnn2-c2c(C)cccc2C)cc1	CHT inh -5.4 | CHT inh conf 59% | HEK293 MPD ctr inactive
Cn1c(-c2sccc2OCc2ccc(Cl)cc2Cl)n[nH]c1=S	CHT inh -5.6 | CHT inh conf inactive | HEK293 MPD ctr inactive
O=C(CSc1nnc(-c2ccco2)n1Cc1ccco1)NCc1ccccc1	CHT inh -5.1 | CHT inh conf inactive | HEK293 MPD ctr inactive
COc1ccccc1NC(=O)C(C)OC(=O)CCSc1ccc(F)cc1 (configuration not stated)	none (no result: MEKK2mut PB1 HTS, MEKK3 PB1 HTS, MEKK2 WT-MEK5)
CCOc1cccc(C2CC(=O)Nc3cc(OC)c(OC)cc32)c1 (configuration not stated)	CHT inh -6.7 | CHT inh conf inactive | HEK293 MPD ctr inactive
